Assay outcomes from PubChem BioAssay.
TMEM16A act – TMEM16A chloride channel activators or potentiators, primary screen, cell-based, HTS; HEK293 TMEM16A/YFP-H148Q/I152L, iodide quench fluorescence; hits give low values; B-score at 10 µM; Anoctamin-1 (Mus musculus), Q8BHY3; hit rate 0.3% among 340,000;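 active = fluorescence-ratio B-score plate-corrected deviation score at least 3 library SD below zero, with starting fluorescence score within 5 deviations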;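 note: channel opened by trigger with iodide after compound preincubation; score built on the fluorescence ratio of max minus min over baseline; more negative score means more quench and so TMEM16A activation or potentiation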
Kir21 inh – inhibitors of mouse Kir2.1 inward-rectifier potassium channel; HEK293-Kir2.1, FluxOR thallium flux fluorescence; hits give low values; B-score at 10 µM; hit rate 0.85% among 310,000;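 active = fluorescence ratio B-score at or below minus 3 SD of library scores, with starting-brightness B-score within 2 SD, cut at about -4.2 in these data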;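 note: channel flux triggered by added potassium and thallium sulfate stimulus; B-score of peak minus minimum fluorescence over baseline after thallium stimulus; more negative B-score means stronger Kir2.1 block with less thallium influx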
CHT PAM – CHT positive allosteric modulators, primary screen, cell-based, membrane potential dye, choline EC20; AID 488977, 2010; High affinity choline transporter 1 (Homo sapiens), Q9GZV3; CHT-expressing cells; hits give high values; LV-AA mutant CHT in HEK293 cells; B-score at 10 µM; hit rate 0.49% among 310,000;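 active = initial fluorescence not abnormally high and integrated response B-score, plate-corrected, over 3 SD above library mean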
ANO1 block – TMEM16A chloride channel inhibitors, primary screen, cell-based, HTS; HEK293 TMEM16A/YFP iodide influx fluorescence, ionomycin; normalized B-score (activity score, 25-100; higher = stronger inhibition) at 10 µM; hit rate 1.2% among 310,000; AID 588511, 2011;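 active = ratio plate-corrected score three or more library SD toward inhibition, starting fluorescence score within five deviations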;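 note: score derived from kinetic fluorescence span divided by baseline fluorescence per well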
Rce1 inhib – yeast Rce1p protease inhibitors, primary screen, biochemical, fluorescence, cell-free homogeneous; AID 2563, 2010; hit rate 0.27% among 290,000; yeast membranes, quenched prenylated peptide cleavage fluorescence; CAAX prenyl protease 2 (Saccharomyces cerevisiae (strain ATCC 204508 / S288c)), Q03530; calls only;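 active = fall in fluorescence gain of 50% or more versus controls, with final raw signal at or below 3038400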;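 note: plate controls were neutral control wells for no effect and wells lacking membranes for full effect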
Target sequence (Q03530 whole entry, looked up): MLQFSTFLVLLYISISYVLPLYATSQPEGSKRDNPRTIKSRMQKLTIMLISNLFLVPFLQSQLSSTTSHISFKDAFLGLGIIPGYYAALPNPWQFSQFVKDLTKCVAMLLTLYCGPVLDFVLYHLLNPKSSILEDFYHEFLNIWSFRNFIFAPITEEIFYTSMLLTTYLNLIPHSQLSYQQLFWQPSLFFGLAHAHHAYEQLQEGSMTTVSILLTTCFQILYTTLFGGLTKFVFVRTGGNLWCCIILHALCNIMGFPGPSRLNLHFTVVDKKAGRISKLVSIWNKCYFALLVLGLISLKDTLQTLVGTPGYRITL
CHT inh – inhibitors of human choline transporter CHT | High affinity choline transporter 1 (Homo sapiens), Q9GZV3 | CHT-expressing cells, membrane potential dye, choline response; hits give low values | B-score at 10 µM | hit rate 0.86% among 310,000 | AID 488975, 2010;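 active = B-score over 3 SD under the library average, and starting fluorescence ratio not unusually high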;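 note: choline stimulus applied at its EC90 after an EC20 pre-addition; B-score computed on integrated fluorescence ratio after choline addition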
CHT inh conf – CHT inhibitors, confirmation, cell-based, membrane potential dye, duplicate. shares compounds with CHT inh. CHT-expressing cells, choline membrane potential dye; LV-to-AA substituted CHT, HEK293 cells. CHT activity remaining % of control (hits give low values), % at 10 µM. hit rate 70% among 2,400. AID 493221, 2011;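 active = choline transporter activity left, mean of duplicates at 10 µM, below buffer-only control mean minus 3 SD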;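 note: depolarization triggered by choline at its EC90 following an EC20 pre-addition; 0% = hemicholinium-3 full block and 100% = buffer-only control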
HEK293 CHT ctr – membrane potential effects in parental HEK293, counter-screen for CHT inhibitor project, cell-based, membrane potential dye; hit rate 4% among 2,400; membrane potential ratio readout (active if shifted either direction beyond buffer ±3SD; no single direction) at 10 µM; shares compounds with CHT inh; choline response; active = decrease or increase beyond buffer ±3SD; AID 493222, 2011;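 note: parental cells lack the transporter so any hit is non-specific; ratio is peak minus trough fluorescence over baseline after EC90 choline challenge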
TMEM16A reconf – TMEM16A chloride channel inhibitors, confirmation, cell-based, re-confirmation; inhibition, % at 10 µM; shares compounds with ANO1 block; hit rate 39% among 2,300; HEK293 TMEM16A/YFP-H148Q, iodide quench fluorescence; ionomycin added to raise cell calcium;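 active = mean duplicate percent inhibition, scaled so buffer wells are 0 and the reference blocker 100, over three buffer SD above buffer mean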
TMEM16A Ca cntr – calcium mobilization in TMEM16A/YFP HEK293 cells, confirmation, counter-screen for TMEM16A inhibitor project. shares compounds with ANO1 block. Fluo4 calcium mobilization. calcium response (% of ionomycin), % at 10 µM. hit rate 2% among 2,300. AID 652231, 2013;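 active = duplicate-averaged calcium signal over 20% of the ionomycin maximum, relative to buffer baseline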;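 note: each well's signal is peak minus trough fluorescence divided by its pre-addition baseline; 0% = buffer wells and 100% = ionomycin wells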
Parental YFP cnt – iodide YFP quench changes in parental YFP-HEK293, counter-screen for TMEM16A inhibitor project, cell-based; ionomycin; shares compounds with ANO1 block; YFP ratio F(max-min)/F0 at 10 µM; 2,300 tested, under 10 active; AID 652233, 2013;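 active = yellow fluorescent protein signal ratio exceeding the buffer control mean by over 5 SD of those controls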;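 note: ratio is mean of duplicate wells from kinetic YFP trace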
ClC-1 rat inh – ClC-1 chloride channel inhibition, selectivity assay for TMEM16A inhibitor project, cell-based, voltage-dependent ClC-1. ratio percent, % at 10 µM. shares compounds with ANO1 block. 2,300 tested, under 10 active. AID 652236, 2013. CHO ClC-1-YFP, iodide influx fluorescence quench; iodide control reads 0, buffer control 100;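 active = duplicate-mean ratio percent above the mean of iodide-only control wells, which defines zero, plus 5 of their SD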;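 note: higher percent means stronger block of ClC-1 iodide influx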
* marks the source's active call; other numbers are inactive results. A selection: hits, their analogues and other compounds. The true share with any hit is near 3.2%.

Results for COCCNC(=S)N1CCN(c2nc(-c3ccc(Cl)cc3)cs2)CC1 ?
TMEM16A act: inactive; Kir21 inh: 0.19; CHT PAM: inactive; ANO1 block: inactive; CHT inh: -7.5*; CHT inh conf: inactive; HEK293 CHT ctr: inactive

Results for Cc1cccc(C)c1NC(=O)C(C)Sc1n[nH]c(-c2ccncc2)n1 (configuration not stated) ?
TMEM16A act: inactive; Kir21 inh: -1.2; CHT PAM: inactive; ANO1 block: inactive; Rce1 inhib: inactive; CHT inh: inactive

What do the screens show for `Cc1ccccc1CC(=O)Nc1ccc2c(C)cc(=O)oc2c1`?
TMEM16A act: inactive; Kir21 inh: 0.5; CHT PAM: inactive; ANO1 block: inactive; Rce1 inhib: inactive; CHT inh: inactive

Results for COc1ccc(C2C3=C(CC(C)(C)CC3=O)Nc3n[nH]c(C)c32)cc1 (configuration not stated) ?
TMEM16A act: inactive; Kir21 inh: 2.2; CHT PAM: inactive; ANO1 block: 100*; Rce1 inhib: active; CHT inh: -7.6*; CHT inh conf: inactive; HEK293 CHT ctr: inactive; TMEM16A reconf: inactive; TMEM16A Ca cntr: inactive; Parental YFP cnt: -1; ClC-1 rat inh: -8

Results for O=C(O)c1[nH]c2ccc(Cl)cc2c1CC(=O)N1CCN(c2ccccc2)CC1 ?
TMEM16A act: inactive; Kir21 inh: -0.5; CHT PAM: inactive; ANO1 block: inactive; Rce1 inhib: inactive; CHT inh: -7.6*; CHT inh conf: 36%*; HEK293 CHT ctr: inactive

How did C=Cn1cc[n+](CC(=O)c2ccc(-c3ccccc3)cc2)c1 do in these assays?
TMEM16A act: inactive; Kir21 inh: -0.96; CHT PAM: inactive; ANO1 block: inactive; Rce1 inhib: inactive; CHT inh: -6.7*; CHT inh conf: 60%*; HEK293 CHT ctr: inactive

How did CN(C)CC1C2CCC(C2)C1O (configuration not stated) do in these assays?
TMEM16A act: inactive

Results for COCCn1c(C(C)C)nc2sc3ccccc3c(=O)c2c1=O ?
TMEM16A act: inactive; Kir21 inh: 0.07; CHT PAM: inactive; ANO1 block: inactive; Rce1 inhib: inactive; CHT inh: inactive

Results for CC(C)(C)c1ccc(C(=O)Nc2ccc(Oc3cccnc3)nc2)cc1 ?
TMEM16A act: inactive; Kir21 inh: -1.1; CHT PAM: inactive; ANO1 block: 100*; CHT inh: -5.2*; CHT inh conf: inactive; HEK293 CHT ctr: inactive; TMEM16A reconf: 31%*; TMEM16A Ca cntr: inactive; Parental YFP cnt: -0.86; ClC-1 rat inh: -7

What do the screens show for `CC(/C=C1\SC(=O)N(CCCC(=O)O)C1=O)=C\c1ccccc1`?
TMEM16A act: inactive; Kir21 inh: -0.46; CHT PAM: inactive; ANO1 block: inactive; Rce1 inhib: inactive; CHT inh: -5*; CHT inh conf: 64%*; HEK293 CHT ctr: inactive

What do the screens show for `CC1(C)COCN1S(=O)(=O)c1ccc(C(=O)Nc2nnc(-c3ccc(Cl)s3)o2)cc1`?
Kir21 inh: -0.99; CHT PAM: inactive; ANO1 block: 100*; Rce1 inhib: inactive; CHT inh: -5.8*; CHT inh conf: 50%*; HEK293 CHT ctr: inactive; TMEM16A reconf: inactive; TMEM16A Ca cntr: inactive; Parental YFP cnt: -0.86; ClC-1 rat inh: -18

What do the screens show for `CC(C)(C)c1ccc(S(=O)(=O)/N=C2\C=C(NS(=O)(=O)c3ccccc3)C(=O)c3ccccc32)cc1`?
TMEM16A act: inactive; Kir21 inh: -1.9; CHT PAM: inactive; ANO1 block: 100*; Rce1 inhib: inactive; CHT inh: -8.7*; CHT inh conf: 40%*; HEK293 CHT ctr: inactive; TMEM16A reconf: 88%*; TMEM16A Ca cntr: inactive; Parental YFP cnt: -0.95; ClC-1 rat inh: -21

Results for O=C(CSc1nnc(-c2cccs2)o1)c1cccs1 ?
TMEM16A act: inactive; Kir21 inh: -0.97; CHT PAM: inactive; ANO1 block: inactive; Rce1 inhib: inactive; CHT inh: inactive

What do the screens show for `CC(=Nc1cccc(C)c1)c1sc2ccccc2c1O`?
TMEM16A act: inactive; Kir21 inh: -1.2; CHT PAM: inactive; ANO1 block: inactive; Rce1 inhib: inactive; CHT inh: inactive; TMEM16A reconf: inactive; TMEM16A Ca cntr: inactive; Parental YFP cnt: -0.93; ClC-1 rat inh: -10

How did c1ccc(C(c2ccccn2)c2ccccn2)cc1 do in these assays?
TMEM16A act: inactive; Kir21 inh: -0.75; CHT PAM: inactive; ANO1 block: inactive; Rce1 inhib: inactive; CHT inh: inactive
